The source of these data is PubChem BioAssay AID651725 (National Center for Advancing Translational Sciences (NCATS), 2012).

Out of some 360,000 compounds screened, about 2,000 (0.56%) were called active. Another 2% or so got no clear call; they are omitted. Rule as the data show it: active = activity change below about -65%; inconclusive = mostly about -30% to -63%; inactive = weaker than that. This excerpt belongs to a sample that is enriched for actives.
% is scaled to controls: 0 for no effect and ±100 for the full control effect.

In this test the target is Homeobox protein SIX1 (Homo sapiens) + Protein phosphatase EYA2 (Homo sapiens) (UniProt Q15475+O00167). Description: qHTS Assay for Inhibitors of the Six1/Eya2 Interaction. The note with it: AlphaScreen GST-Six1/His-Eya2 binding, biochemical; active compounds read low. From the text: Its expression is low or undetectable in normal adult breast tissue but the gene is over-expressed in 50% of primary breast tumors and 90% of metastatic lesions. […] Similar to Six1, Eya2 is also not expressed in most normal adult tissues, but is reexpressed in cancers. The Six1-Eya interaction is essential for proliferation during embryonic development, and both Six1 and Eya2 have been independently implicated in the same types of cancer. Because Six1 and Eya2 are embryonic genes with little expression in adult tissues, inhibitors of their expression/activity are likely to have limited side effects. Our goal is to identify inhibitors of the Six1/Eya interaction for potential cancer therapy. To this end, we have developed a homogenous AlphaScreen assay targeting the Six1/Eya interaction. We performed a large scale HTS of the Molecular Libraries Small Molecule Repository (MLSMR) to identify inhibitors of the Six1/Eya interaction as potential anti-cancer therapeutics. Compounds identified can also be used as chemical probes to better understand the biological functions of Six1 and Eya. NIH Chemical Genomics Center [NCGC] NIH Molecular Libraries Probe Centers Network [MLPCN] MLPCN Grant: DA033147 Assay Submitter (PI): Rui Zhao, University of Colorado Denver
Sequence of Homeobox protein SIX1 (Homo sapiens) + Protein phosphatase EYA2 (Homo sapiens) (O00167 whole entry, looked up): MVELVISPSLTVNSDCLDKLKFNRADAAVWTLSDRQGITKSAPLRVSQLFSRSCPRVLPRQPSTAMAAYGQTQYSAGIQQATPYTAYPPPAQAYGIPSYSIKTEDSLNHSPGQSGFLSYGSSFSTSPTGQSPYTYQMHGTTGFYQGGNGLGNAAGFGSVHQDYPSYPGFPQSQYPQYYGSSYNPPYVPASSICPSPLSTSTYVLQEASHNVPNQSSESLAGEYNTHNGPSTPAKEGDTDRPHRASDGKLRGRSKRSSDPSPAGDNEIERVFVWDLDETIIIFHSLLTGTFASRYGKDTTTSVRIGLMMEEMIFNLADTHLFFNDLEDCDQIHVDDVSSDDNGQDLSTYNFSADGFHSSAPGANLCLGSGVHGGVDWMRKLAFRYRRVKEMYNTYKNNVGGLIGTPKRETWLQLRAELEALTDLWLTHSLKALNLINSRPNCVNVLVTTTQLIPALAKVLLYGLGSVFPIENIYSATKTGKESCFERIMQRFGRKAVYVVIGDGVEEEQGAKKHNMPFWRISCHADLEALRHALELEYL
Sequence of Homeobox protein SIX1 (Homo sapiens) + Protein phosphatase EYA2 (Homo sapiens) (Q15475 whole entry, looked up): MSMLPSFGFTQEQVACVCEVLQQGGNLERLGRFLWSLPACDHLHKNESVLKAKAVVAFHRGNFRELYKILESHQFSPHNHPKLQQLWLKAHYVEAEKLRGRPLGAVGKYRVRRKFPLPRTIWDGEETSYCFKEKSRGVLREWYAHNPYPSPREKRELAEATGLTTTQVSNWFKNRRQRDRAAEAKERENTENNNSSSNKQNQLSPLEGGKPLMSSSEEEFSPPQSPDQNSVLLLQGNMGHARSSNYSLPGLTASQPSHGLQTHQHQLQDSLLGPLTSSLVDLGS
The first step of the 5 uL AlphaScreen assay is to dispense assay buffer (50 mM Tris, pH 8.0, 300 mM NaCl, 0.05% BSA, 0.02% Tween 20, 1 mM TCEP) into a Greiner 1536 white solid bottom microtiter plate (789175-F). Five microliters is added to Column 1, 4 uL is added to Column 2 and 3 uL is added to Columns 3 through 48. A 5X protein solution (250 nM GST-Six1 protein + 500 nM His-tagged Eya2 protein) is mixed and 1 uL is dispensed to Columns 3-48. Using a 1536 pintool, 23 nL of compound is transferred to the assay plate. A solution of 5X AlphaScreen beads is mixed (50 ug/mL Glutathione linked donor beads + Nickel chelated acceptor beads) and 1 uL is dispensed to Columns 2-48. The assay plate is incubated for one hour, with a lid, at 37 deg C in the dark. The plate is read using a Perkin Elmer Envision using an AlphaScreen protocol.
On the technique in general: In qHTS, concentration-response curves come from the screen itself.
For the compound `O=C(NCC(c1cccnc1)N1CCN(c2ccccc2)CC1)Oc1ccccc1` (stereo not given), the activity change is -4.91% (inactive).

Turning to `CCCCC(=O)N/N=C/c1c(O)n(CC)c(=S)n(CC)c1=O`, the activity change was -9.7% (inactive).

For the compound `CCC(C)n1c(O)c(/C=N/Nc2nc3c(c(=O)n(C)c(=O)n3C)n2C)c(=O)[nH]c1=S` (stereo not given), the activity change is -86.1% (active).

For `CC[C@H]1CC2CN3CCc4c([nH]c5ccccc45)C(C(=O)OC)(C2)C13` (stereo not given in full), the activity change is -23.8% (inactive).

As for `O=c1[nH]c(=O)n(CCc2ccc(F)cc2)c(O)c1/C=N/N1CCCCC1`, the activity change is 5.39% (inactive).

Take `CC/C(=N\NC(=O)c1ccccc1O)c1c(O)n(Cc2ccccc2)c(=O)[nH]c1=O`: the activity change is -9.73% (inactive).

As for `COC(=O)C[C@H]1CC[C@H]2NC[C@@H](O)COC[C@@H]2O1`, the activity change was 4.76% (inactive).

With `CCC(=O)CC(c1ccc([N+](=O)[O-])cc1)c1c(O)c2ccccc2oc1=O` (stereo not given), the activity change is 0.567% (inactive).

Turning to `O=C1NCN(c2ccccc2)C12CCN(C(c1cccs1)c1nnnn1C1CCCCC1)CC2` (stereo not given), the activity change was -13.5% (inactive).

Turning to `Cc1cccc(-n2c(O)c(/C=N/N3CCOCC3)c(=O)[nH]c2=S)c1`, the activity change is -2.01% (inactive).

In the case of `CCc1nnc(NS(=O)(=O)c2ccc(N=Cc3c(O)n(-c4ccccc4)c(=O)[nH]c3=O)cc2)s1`, the activity change was 1.54% (inactive).

With `O=C(N/N=C/c1c(O)n(C2CC2)c(=S)[nH]c1=O)c1ccccc1`, the activity change is -88.6% (active).

`COc1ccccc1-n1c(O)c(C=NC2CC2)c(=O)[nH]c1=O`: the activity change is 0.906% (inactive).

Turning to `CCOC(=O)[C@]12Cc3cc(OC)ccc3[C@H]1N(C(C)C)C(=O)c1ccccc12`, the activity change is -2.51% (inactive).

Consider `CCCCC(=O)N/N=C/c1c(O)n(CCC2=CCCCC2)c(=O)[nH]c1=O`, for which the activity change was -75.4% (active).

Take `COP(=O)(NS(=O)(=O)c1ccccc1)OC`: the activity change was 12.4% (inactive).

In the case of `COc1ccc(CCn2c(O)c(C=NC3CC3)c(=O)[nH]c2=O)cc1OC`, the activity change is -3.07% (inactive).

With `O=c1[nH]c(=S)n(C2CC2)c(O)c1/C=N/N1CCOCC1`, the activity change is -0.819% (inactive).

Take `CCCCC(=O)N/N=C/c1c(O)n(-c2ccccc2)c(=O)[nH]c1=O`: the activity change was -83.5% (active).

In the case of `CC1(C)Cc2c(C#N)c(N3CCNCC3)nc(-c3ccco3)c2CS1`, the activity change was -3.88% (inactive).

Take `O=C(N/N=C/c1c(O)n(Cc2ccccc2)c(=O)[nH]c1=O)c1ccccc1`: the activity change was -70.8% (active).

`CC(C)c1ccc(OCC(=O)N2CCN(C)CC2)c(Br)c1`: the activity change is -2.15% (inactive).

Consider `O=C(N/N=C/c1c(O)n(C2CC2)c(=S)[nH]c1=O)c1ccccc1Cl`, for which the activity change is -80.8% (active).

On to `CC(C)c1ccc(-n2c(O)c(/C=N/N3CCOCC3)c(=O)[nH]c2=S)cc1`, for which the activity change was 5.13% (inactive).

Consider `CC12CN3CC(C)(CN(C1)C3c1cccs1)C2` (stereo not given), for which the activity change was -7.54% (inactive).

As to `O=c1[nH]c(=O)n(Cc2ccccc2)c(O)c1/C=N/Nc1c(F)c(F)c(F)c(F)c1F`, the activity change is 1% (inactive).

`O=c1[nH]c2ccccc2n1C1CCN(C(c2ccccc2)c2nnnn2Cc2ccccc2)CC1` (stereo not given): the activity change was -20.3% (inactive).

`C[C@]12CCC3C(CC[C@H]4[C@H](O)[C@H](O)CC[C@]34C)C1CC[C@@H]2O` (stereo not given in full): the activity change is 0% (inactive).

As to `CCOC(=O)[C@]12Cc3ccccc3[C@H]1N(C1CCCCC1)C(=O)c1cc(OC)ccc12`, the activity change was -3.21% (inactive).

With `COc1ccc(-n2nnnc2C(c2cccc3ccccc23)N2CCC(n3c(=O)[nH]c4ccccc43)CC2)cc1` (stereo not given), the activity change was -11.3% (inactive).
